Test results published in PubChem BioAssay (Tox21).
“And” between values parts separate entries of the source, which are not always exact repeats. Equal values may be shown once. Results filed as inconclusive are left out. A structure can be active in one record and inactive in another. The source made the active and inactive calls. The call rests on the fitted dose curve; in most records, active means well fitted curve in the direction sought with a large enough effect in the repeat runs; inconclusive means weak or mixed curves; inactive means no such curve, though single readings can be large; an effect the other way counts as inactive or inconclusive.

Assays:
[1] = qHTS RealTime-Glo MT Cell Viability Assay in HepG2 cells - 8 hour (AID 1224873); further: nearly all actives have a fitted effect of over 55% in size
In short: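 HepG2 cells mixed with RealTime-Glo MT reagents (NanoLuc plus cell-permeant prosubstrate) were seeded at 600 cells/well, incubated 5 h at 37 C/5% CO2, then pinned with compounds in DMSO; nonlytic luminescence tracked viability during 40 h treatment.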

[2] = qHTS RealTime-Glo MT Cell Viability Assay in HEK293 cells - 40 hour (AID 1224874); settings: RealTime-Glo luminescence; max response: stronger effect = lower value; further: nearly all actives have a fitted effect of over 50% in size; further: potency means the concentration at half of the fitted maximal effect
In short: (§1)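 Luminescence, which tracks viable cell number through reduction of the prosubstrate to a NanoLuc substrate, was read over continuous 37 C culture. Cells (600/well) were premixed with reagent and rested 5 h before 23 nL of compound in DMSO was pinned.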

[3] = A CellTox Green Cytotoxicity Assay to monitor cytotoxicity in HepG2 cells - 16 hour (AID 1224876); further: nearly all actives have a fitted effect of over 45% in size
In short: (§2)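 Real-time cytotoxicity: fluorescence of a cell-impermeant cyanine dye binding DNA of dead HepG2 cells, measured repeatedly (0–40 h) during compound exposure at 37 C. Cells seeded 600/well with reagent, dosed after 5 h.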

[4] = qHTS RealTime-Glo MT Cell Viability Assay in HepG2 cells - 32 hour (AID 1224877); further: nearly all actives have a fitted effect of over 55% in size
In short: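 Compound treatment began 5 h after plating HepG2 cells (600/well) with NanoLuc luciferase and prosubstrate. Plates stayed at 37 C for 40 h; luminescence was captured at six time points, 0 h through 40 h.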

[5] = A CellTox Green Cytotoxicity Assay to monitor cytotoxicity in HepG2 cells - 24 hour (AID 1224878); further: nearly all actives have a fitted effect of over 45% in size
In short: as §2

[6] = A CellTox Green Cytotoxicity Assay to monitor cytotoxicity in HepG2 cells - 40 hour (AID 1224879); further: nearly all actives have a fitted effect of over 40% in size; further: potency means the concentration at half of the fitted maximal effect
In short: as §2

[7] = qHTS RealTime-Glo MT Cell Viability Assay in HEK293 cells - 0 hour (AID 1224880); further: top concentration of the series differs between compounds; nearly all actives have a fitted effect of over 45% in size
In short: as §1

[8] = A CellTox Green Cytotoxicity Assay to monitor cytotoxicity in HEK293 cells - 32 hour (AID 1224881); further: nearly all actives have a fitted effect of over 40% in size
In short: (§3)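 Fluorescence from a DNA-binding dye excluded by viable cells was measured repeatedly in the same HEK293 wells (600 cells/well) during continuous compound exposure at 37 C. Each assay gives one read point: 0, 8, 16, 24, 32 or 40 h.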

[9] = A CellTox Green Cytotoxicity Assay to monitor cytotoxicity in HepG2 cells - 0 hour (AID 1224882); further: nearly all actives have a fitted effect of over 35% in size
In short: as §2

[10] = A CellTox Green Cytotoxicity Assay to monitor cytotoxicity in HEK293 cells - 24 hour (AID 1224875); further: series mostly up to about 77 µM; nearly all actives have a fitted effect of over 45% in size
In short: as §3
On the % scale 0 is the no-effect control and ±100 the full control effect.

O=C(O)CCCCCCCC(=O)O
inactive: outcome [1] | max response [2] 2.75% and 4.95% and 3.91% | Potency [3] | Potency [4] | Potency [5] | Potency [6] | Potency [7] | Potency [8] | Potency [9]

Oc1ccc(/C=C/c2cc(O)cc(O)c2)cc1
active: Potency [2] 15.6 µM
inactive: outcome [1] | Potency [3] | Potency [4] | Potency [5] | Potency [7] | Potency [8]

O=C(O)c1[nH]n(-c2ccc(S(=O)(=O)O)cc2)c(=O)c1N=Nc1ccc(S(=O)(=O)O)cc1
inactive: outcome [1] | max response [2] -3.28% and -13% and 0.864% | Potency [3] | Potency [4] | Potency [5] | Potency [6] | Potency [7] | Potency [8]

CCCCC(CC)COC(=O)/C=C/c1ccc(OC)cc1 (stereo unspecified)
inactive: outcome [1] | max response [2] -5.76% and 7.72% and 2.19% | Potency [3] | Potency [4] | Potency [5] | Potency [6] | Potency [7] | Potency [8]

C1N2CN3CN1CN(C2)C3
inactive: outcome [1] | max response [2] 5.73% and 6.94% and 0.249% | Potency [10] | Potency [3] | Potency [4] | Potency [5] | Potency [6] | Potency [7] | Potency [8]

N=C(N)c1ccc(OCCCCCOc2ccc(C(=N)N)cc2)cc1
inactive: outcome [1] | Potency [10] | Potency [3] | Potency [4] | Potency [5] | Potency [7] | Potency [8]
48.8 µM (active) and inactive: Potency [6]

NNC(=O)c1ccncc1
inactive: outcome [1] | max response [2] 1.61% and 0.145% and 4.04% | Potency [10] | Potency [3] | Potency [4] | Potency [5] | Potency [6] | Potency [7] | Potency [8]

CCCCCCCCCCCCCCCC(=O)O
inactive: outcome [1] | Potency [10] | Potency [3] | Potency [4] | Potency [5] | Potency [6] | Potency [7] | Potency [8]

CC(C)(Oc1ccc(C2CC2(Cl)Cl)cc1)C(=O)O (stereo unspecified)
inactive: outcome [1] | max response [2] 2.51% and 10.4% | Potency [10] | Potency [3] | Potency [4] | Potency [5] | Potency [6] | Potency [7] | Potency [8] | Potency [9]
